The full list was thinned out, with hits kept by preference.
Pf Dd2 inh = blocks in vitro growth of P. falciparum Dd2; P. falciparum Dd2 growth, SYBR Green, 72 h; Potency, µM (series often up to 28.9 µM), usual class: inhibitors; 4.3% of 120,000 active; active = well fitted inhibition curve with a large enough effect; also: nearly all actives have a fitted effect of over 65% in size
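Infected erythrocytes (Dd2, 0.3% parasitemia, 2.5% hematocrit final) are added to compound in RPMI-1640/Albumax II medium, grown 72 h at 37C in low oxygen, then lysed with saponin/Triton-X containing SYBR Green and read by fluorescence.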
A number is an active result; n = inactive; [ ] = dose if it differs, or a comment.

SMILES	Pf Dd2 inh
O=C(Nc1cccc(-c2nnc3n2CCCC3)c1)C1CCCC1	n
O=C(NCc1ccccn1)C1CCN(Cc2cc3n(n2)CCCNC3)CC1	n
Cc1nn(-c2ccccc2)c2sc(C(=O)Nc3ccccc3Br)cc12	n
COCCN1C(=O)Cc2ccccc2C1C(=O)N(C)Cc1ccco1 (configuration not stated)	n
O[C@H]1CC[C@@H](Cc2cc(-c3ccc(F)cc3)on2)O[C@@H]1CNCc1ccncc1	10µM
O=C1NC2(CCN([S+](=O)([O-])c3ccccc3)C2)OCc2ccccc21 (configuration not stated)	n
CC(CC(=O)Nc1ccc(Br)cc1F)S(=O)(=O)c1ccc2c(c1)NC(=O)CO2 (configuration not stated)	n
CN(CC(=O)Nc1ccc(F)cc1F)S(=O)(=O)c1cccc2nsnc12	n
COc1ccc(NC(=O)c2ccco2)cc1NC(=O)c1c(OC)cccc1OC	n
COc1cccc(-c2cn3c(n2)sc2cc(C(=O)NCCC4=CCCCC4)ccc23)c1	n
Cc1nc(C2CCCN(C(=O)C(C)(C)N)C2)cc(N2CCOCC2)n1 (configuration not stated)	n
CCc1ccccc1CN1CCCC12Cc1ccccc1CNC2=O (configuration not stated)	8.9µM
COc1cc(C2c3c(oc4ccccc4c3=O)C(=O)N2Cc2ccc(C)cc2)ccc1O (configuration not stated)	n
CN(Cc1ccccc1)Cc1cc(C[C@@H]2CC[C@H](O)[C@@H](CNCc3ccccc3)O2)no1	1.8µM
CC(=O)Nc1ccc([C@@H](O)[C@H]2COCC(=O)N2CCCc2ccccc2)cc1	n
O=C(N[C@H]1CO[C@H]2[C@@H]1OC[C@@H]2n1nnnc1Oc1ccc(-n2cncn2)cc1)N1CCOCC1	n
O=C(C1CCCC1)N1CCC2(Cc3ccccc3NC2=O)C1 (configuration not stated)	n
CCOc1cccc(CNC(=O)c2ccc(N3CCCC3)c(NC(=O)NCc3ccccc3)c2)c1	n
CC(C)CNC(=O)N1C[C@@H](Oc2ccccc2)C[C@H]1C(=O)N1CCOCC1	n
COCCNC(=O)c1c(C)noc1-c1cc(OC)c(OC)c(OC)c1	n
COCC1CN(C)CC12CCN(Cc1cccnc1)CC2 (configuration not stated)	n
CN(C)c1ccc(CNC(=O)C2CCN(c3nc4ccccc4[nH]3)CC2)cc1	n
COc1ccc(NC(=O)c2nn(C)c3c2CSc2ccc(C)cc2-3)cc1OC	n
O=C(O)COc1ccc(-c2nccc3c2C(=O)N(Cc2cccc(C(F)(F)F)c2)CC(COc2ccc(OC(F)(F)F)cc2)O3)cc1 (configuration not stated)	n
CCOc1ccc(OCC(=O)Nc2ccc(S(=O)(=O)Nc3cc(C)on3)cc2)cc1	n
SMILES	Pf Dd2 inh
Cn1nnnc1SCCCNCc1cccc(OCc2ccccc2Cl)c1	10µM
COCCNC(=O)[C@@H]1CCC[C@@H](NCc2ccc(OC)cc2)CN(C)C(=O)C1	n
Cc1cccc(NC(=O)C2CCCN(S(=O)(=O)c3cccc4nonc34)C2)c1 (configuration not stated)	n
CCOc1ccc(CCNC(=O)CSc2cc(=O)n(C)c3ccccc23)cc1OCC	n
O=C1NC2(CCN(Cc3ccc(F)cc3)CC2)Oc2ccccc21	10µM
COc1ccc(CNC(=O)N2CCCOCCNC(=O)[C@@H]3CCCC[C@@H]32)cc1	n
O=C(CN1C(=O)NC2(CCS(=O)(=O)CC2)C1=O)Nc1ccc2c(c1)OCCO2	n
COc1ccc(CNC(=O)C2CCN(S(=O)(=O)c3ccc4c(c3)CCCN4C(C)=O)CC2)cc1	n
Cc1cc(C)cc(-n2c(SCC(=O)Nc3ccc4c(c3)OCCO4)nc3c([nH]c4ccccc43)c2=O)c1	n
Cc1cccc(OCC(=O)N(Cc2ccc(C(C)(C)C)cc2)Cc2ccco2)c1	11.2µM
CCN1C(=O)CCN(C(C)=O)CC12CCOCC2	n
COc1ccc(-c2cn3c(n2)sc2cc(C(=O)NCCCN4CCCCCC4)ccc23)cc1	8.91µM
COc1cccc(-c2nc(SCC(=O)Nc3ccc4c(c3)OCO4)c(-c3ccccc3)[nH]2)c1	n
COc1ccc(-c2cc(N3CCCC(NC(=O)c4cc(OC)c(OC)c(OC)c4)C3)n[nH]2)cc1 (configuration not stated)	n
COc1ccc(CCC(=O)Nc2cccc(-c3nnc4n3CCCC4)c2)cc1	7.94µM
COc1ccc(F)c(-c2nc(CN(C)C(C)c3cccs3)c(C)o2)c1 (configuration not stated)	n
Cc1cc(C)c2c(NC(=O)c3ccccc3Cl)c(C(=O)Nc3ccc(C)c(C)c3)sc2n1	n
Cc1noc([C@@H]2CN(C(=O)c3nn(C)c4ccccc34)C[C@H]2CO)n1	n
CC(=O)NCCC(=O)N1CCC2(CC1)CN(C(=O)NC(C)C)CCO2	n
CCN(C(=O)Cn1c(SCC(=O)Nc2ccc(OC)cc2)nc2ccccc21)c1cccc(C)c1	10µM
CC(=O)N1CCC(NC[C@H]2C[C@@H]3CCN2C[C@@H]3c2cc(C3CCCC3)nc(C)n2)CC1	n
CN(CC1(C)CCOCC1)C(=O)Cc1ccccc1	n
Cc1ccc(C(=O)Nc2c(C)nc3ccccn3c2=O)cc1	n
COC(=O)c1c(NC(=O)CCCOc2ccc(C(C)(C)C)cc2)sc2c1CCC(C)C2 (configuration not stated)	n
O=C(N[C@@H]1[C@@H](Cc2ccccc2)[C@H]2OCC[C@@H]12)c1scc2c1OCCO2	n
SMILES	Pf Dd2 inh
COc1ccc(-c2cn3c(n2)sc2cc(C(=O)NCCCN4CCCCC4)ccc23)cc1	1.12µM
Cc1cc(NC(=O)CSc2ncc(C(=O)Nc3ccc(C)c(C)c3)c(=O)n2C)no1	n
O=C(Nc1ccc(-c2nnc3n2CCCC3)cc1)c1nccc2ccccc12	n
Cn1cc(S(=O)(=O)c2ccccc2)c(=O)c2cc(F)c(N3CCOCC3)cc21	n
COc1cc(-c2onc(C)c2C(=O)NCCC(c2ccccc2)c2ccccc2)cc(OC)c1OC	11µM
COCc1nnc2n1CCC(NC(=O)c1cscn1)CC2 (configuration not stated)	n
CCOc1cc2c(cc1OCC)C(CC(=O)O)N(C(=O)Nc1ccccc1C(F)(F)F)CC2 (configuration not stated)	n
O=c1c2ccccc2n2c(-c3ccccc3O)nnc2n1Cc1ccc(F)cc1	n
CCc1nc2nccc(-c3ccc(OC)c(OC)c3)n2n1	n
CC(=O)c1ccc(N2CCN(S(=O)(=O)c3ccc(-c4coc(C)n4)cc3)CC2)cc1	n
O=C(Nc1c(C(=O)Nc2cccc(C(F)(F)F)c2)oc2ccccc12)c1cc(=O)c2ccccc2o1	n
CCC(=O)N1CCc2cc(S(=O)(=O)NC(C(=O)NCc3ccccc3Cl)C(C)C)ccc21 (configuration not stated)	n
COCc1cc(CNC(=O)c2ccc(C3CCNC3)cc2)[nH]n1 (configuration not stated)	n
CC(C)C1c2nccn2CCCN1C(=O)c1cocn1 (configuration not stated)	n
O=S(=O)(c1ccccc1Cl)N1CCCC(CO)(Cc2cccc(Cl)c2)C1 (configuration not stated)	n
Cc1cccc(Cn2c(CN3CCC(C(=O)NC(C)C)CC3)cc3ccccc32)c1	n
CCCCOc1ccc(C2c3c(-c4ccccc4O)n[nH]c3C(=O)N2Cc2ccncc2)cc1OC (configuration not stated)	7.1µM
CCOC(=O)CC1CCCCN1C(=O)CCC1(Cc2ccc(F)cc2)CCC(=O)N1 (configuration not stated)	n
COc1ccc(NC(=O)N2CCc3nc4cc(-c5ccccc5)[nH]n4c(=O)c3C2)c(C)c1	n[5.79 µM]
CCn1cc(S(=O)(=O)c2cccc(C)c2)c(=O)c2cc(F)c(N3CCCCC3C)cc21 (configuration not stated)	n
